Test results as given in PubChem BioAssay (Tox21).
Inconclusive results are not listed. Calls of active or inactive are those of the source. Unless noted, the call rests on the fitted dose curve; in most records, active means well fitted curve in the direction sought with a large enough effect in the repeat runs; inconclusive means weak or mixed curves; inactive means no such curve, though single readings can be large; an effect the other way counts as inactive or inconclusive.

How the values were obtained:
[1] = qHTS assay to identify small molecule agonists of the estrogen receptor alpha (ER-alpha) signaling pathway in the presence of an antagonist - cell viability counter screen (AID 1259386);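 further: series mostly up to about 92 µM; cells exposed to compounds for 22 h at 37 °C before the viability read; nearly all actives have a fitted effect of over 30% in size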
In short: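 Cell viability in VM7Luc4E2 cells (endogenous full-length ER-alpha) measured by CellTiter-Fluor fluorescence in the same wells as the luciferase screen. Cells pre-cultured 5 days in charcoal-stripped serum, then treated 22 h with compounds at 15 concentrations plus 10.0nM ICI-182,780.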

[2] = biological target: Progesterone receptor (Homo sapiens) (UniProt P06401); assay: qHTS assay to identify small molecule agonists of the progesterone receptor (PR) signaling pathway (AID 1346784; calls by dose curve; further: nearly all actives have a fitted effect of over 30% in size)
In short: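 Reporter assay, GripTite PR-UAS-bla HEK 293T cells: 16 hr exposure to DMSO-dissolved compounds at 37C, 5% CO2, in steroid-depleted (2% charcoal-stripped FBS) medium; beta-lactamase measured by FRET fluorescence.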

[3] = biological target: Progesterone receptor (Homo sapiens) (UniProt P06401); assay: qHTS assay to identify small molecule antagonists of the progesterone receptor (PR) signaling pathway (AID 1346795; active means well fitted inhibition curve with a large enough effect in the signal ratio in the repeat runs, not every such curve was filed as active; the % refers to the signal ratio)
In short: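 Stimulus R5020 at 1 nM final; cells HEK293T PR-UAS-bla; medium with 2% charcoal-stripped FBS; compound exposure 16 hr at 37C, 5% CO2; detection by FRET beta-lactamase substrate, 2 hr, room temperature.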

[4] = qHTS assay to identify small molecule antagonists of the progesterone receptor (PR) signaling pathway - cell viability counter screen (AID 1346798); further: series mostly up to about 92 µM; nearly all actives have a fitted effect of over 50% in size
In short: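 In the same plates used for the beta-lactamase readout, cell viability of compound- and R5020-treated PR-UAS-bla HEK293T cells (16 hr, 37C) was assessed by CellTiter-Glo luminescence.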

[5] = qHTS assay to identify small molecule agonists of the progesterone receptor (PR) signaling pathway - cell viability counter screen (AID 1346799; calls by dose curve; further: nearly all actives have a fitted effect of over 45% in size)
In short: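 Multiplexed viability read: CellTiter-Glo luminescence, 30 min RT, following LiveBLAzer FRET measurement on PR-UAS-bla HEK293T cells exposed to compounds 16 hr.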

[6] = qHTS assay to identify small molecule antagonists of the TGF-beta/Smad signaling pathway - cell viability counter screen (AID 1346824); further: nearly all actives have a fitted effect of over 50% in size
In short: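 SBE-bla HEK 293T cells were plated overnight at 37 C, then given compounds in DMSO plus TGF-beta1 (added as 0.25 ng/mL solution) for 5 hr. After the bla read, CellTiter-Glo was added to the same wells and luminescence read after 30 min at room temperature.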

[7] = qHTS assay to identify small molecule agonists of the TGF-beta/Smad signaling pathway - cell viability counter screen (AID 1346829); further: top concentration of the series differs between compounds; nearly all actives have a fitted effect of over 45% in size
In short: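 CellTiter-Glo luminescence readout; SBE-bla HEK 293T cells, overnight plating, compound 5 hr at 37 C/5% CO2, then bla substrate 2 hr RT, then CellTiter-Glo 30 min RT.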

[8] = qHTS assay to identify small molecule agonists of the TGF-beta/Smad signaling pathway (AID 1346859; active means well fitted activation curve with a large enough effect in the signal ratio in the repeat runs, not every such curve was filed as active; the % refers to the signal ratio; further: series mostly up to about 77 µM)
In short: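 Screening used HEK 293T SBE-bla cells at 4,000/well. Test agents: 5 hr, 37 C. Detection: FRET substrate, 2 hr RT, then excitation 405 nm with emissions at 460 and 530 nm.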

[9] = biological target: Thyrotropin-releasing hormone receptor (Homo sapiens) (UniProt P34981); assay: qHTS assay to identify small molecule antagonists of the thyrotropin-releasing hormone receptor (TRHR) signaling pathway (AID 1346877; active means well fitted inhibition curve with a large enough effect in the repeat runs, not every such curve was filed as active; further: series mostly up to about 51 µM)
In short: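 TRHR-expressing HEK293 cells loaded with calcium dye for 2 h at 37 C; compounds pre-incubated 5 min at room temperature before TRH challenge at 1 nM final. Intracellular calcium fluorescence read kinetically for 3 min; 15 concentrations in triplicate.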

[10] = biological target: Thyrotropin-releasing hormone receptor (Homo sapiens) (UniProt P34981); assay: qHTS assay to identify small molecule agonists of the thyrotropin-releasing hormone receptor (TRHR) signaling pathway (AID 1346891; calls by dose curve; further: series mostly up to about 58 µM)
In short: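 Readout was intracellular calcium fluorescence in TRHR-Hek293 cells. Cells were incubated 18 h, dye-loaded 2 h at 37 °C, and treated with compound in agonist mode.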

Measured: Potency

Sequence of Progesterone receptor (Homo sapiens) (P06401 whole entry, looked up): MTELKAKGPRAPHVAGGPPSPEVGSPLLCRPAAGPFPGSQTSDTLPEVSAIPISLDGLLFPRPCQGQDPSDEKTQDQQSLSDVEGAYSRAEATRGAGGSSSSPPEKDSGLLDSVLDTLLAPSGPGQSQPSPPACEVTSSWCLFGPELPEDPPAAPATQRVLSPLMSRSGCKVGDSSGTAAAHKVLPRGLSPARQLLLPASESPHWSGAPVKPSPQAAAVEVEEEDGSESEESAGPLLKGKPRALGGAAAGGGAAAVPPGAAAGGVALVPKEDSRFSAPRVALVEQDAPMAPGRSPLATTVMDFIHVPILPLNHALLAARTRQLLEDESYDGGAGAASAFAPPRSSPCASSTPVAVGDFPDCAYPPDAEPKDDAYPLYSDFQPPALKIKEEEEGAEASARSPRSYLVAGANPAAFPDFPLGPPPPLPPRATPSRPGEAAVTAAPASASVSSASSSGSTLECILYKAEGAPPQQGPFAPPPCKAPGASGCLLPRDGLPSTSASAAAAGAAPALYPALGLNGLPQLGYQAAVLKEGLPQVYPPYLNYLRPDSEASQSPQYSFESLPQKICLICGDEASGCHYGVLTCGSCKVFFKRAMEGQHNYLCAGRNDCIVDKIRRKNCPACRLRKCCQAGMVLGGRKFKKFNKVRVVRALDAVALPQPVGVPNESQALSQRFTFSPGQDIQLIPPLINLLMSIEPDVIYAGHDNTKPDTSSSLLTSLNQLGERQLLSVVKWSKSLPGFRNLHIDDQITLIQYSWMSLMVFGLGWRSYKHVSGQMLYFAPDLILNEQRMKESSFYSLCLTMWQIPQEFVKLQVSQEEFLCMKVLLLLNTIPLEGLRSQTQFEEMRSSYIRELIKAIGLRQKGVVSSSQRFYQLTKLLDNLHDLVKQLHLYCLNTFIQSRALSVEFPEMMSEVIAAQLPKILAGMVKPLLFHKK
Sequence of Thyrotropin-releasing hormone receptor (Homo sapiens) (P34981 whole entry, looked up): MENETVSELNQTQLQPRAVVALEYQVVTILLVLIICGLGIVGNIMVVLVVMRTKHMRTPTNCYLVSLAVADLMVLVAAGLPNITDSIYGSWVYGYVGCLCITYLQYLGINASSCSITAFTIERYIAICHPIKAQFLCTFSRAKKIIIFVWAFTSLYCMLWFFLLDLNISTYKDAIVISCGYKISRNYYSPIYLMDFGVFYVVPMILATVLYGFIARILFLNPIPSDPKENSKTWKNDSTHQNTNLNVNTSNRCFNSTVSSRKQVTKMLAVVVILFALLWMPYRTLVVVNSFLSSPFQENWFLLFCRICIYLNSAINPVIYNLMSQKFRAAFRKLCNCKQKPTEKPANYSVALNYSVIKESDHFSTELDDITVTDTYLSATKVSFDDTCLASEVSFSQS

CC(Cl)(Cl)[N+](=O)[O-]
inactive: all assays above

CCOC(=O)N(C)C(=O)CSP(=S)(OCC)OCC
not listed: [9] | [10]
inactive: all other assays above

CCCSC(=O)N(CCC)CCC
inactive: all assays above

CCOP(=S)(Oc1cnc(C(C)(C)C)nc1)OC(C)C (stereo not drawn)
not listed: [9] | [10]
inactive: all other assays above

CCN(CC)C(C)C(=O)c1ccccc1 (stereo not drawn)
inactive: all assays above

CNC(=O)Oc1ccc(N(C)C)c(C)c1
inactive: all assays above

CCCCc1c(C)nc(NCC)[nH]c1=O
inactive: all assays above

CC(=O)C(Cl)Cl
not listed: [9] | [10]
inactive: all other assays above

ClCCOCOCCCl
inactive: all assays above

COc1cc(OC)nc(NC(=O)NS(=O)(=O)c2ncccc2OCC(F)(F)F)n1
not listed: [8] | [9] | [10]
inactive: all other assays above

CCCCN(CCCCO)N=O
inactive: all assays above

ClC(Br)Br
inactive: all assays above

CCc1cc2c(s1)-n1c(C)nnc1CN=C2c1ccccc1Cl
inactive: all assays above

Oc1c(Cl)cccc1Cl
inactive: all assays above

c1coc(-c2nc3ccccc3[nH]2)c1
not listed: [8]
inactive: all other assays above

N#Cc1c(Cl)cccc1Cl
inactive: all assays above

CN1CCC(O)(c2ccc(F)cc2)C(C(=O)c2ccc(F)cc2)C1 (stereo not drawn)
inactive: all assays above

CCCCP(CCCC)CCCC
inactive: all assays above

N#CCBr
inactive: all assays above

N#CCNCC#N
inactive: all assays above

O=[N+]([O-])c1cc(Cl)c(Cl)c(Cl)c1
inactive: all assays above

Nc1cnn(-c2ccccc2)c(=O)c1Cl
not listed: [8]
inactive: all other assays above

[Cl][Sn]([Cl])([Cl])[Cl]
inactive: all assays above

CC(C)COP(=O)(OCC(C)C)OCC(C)C
not listed: [8]
inactive: all other assays above

NC(=O)c1cc([N+](=O)[O-])cc([N+](=O)[O-])c1
inactive: all assays above
